High-throughput results as filed in PubChem.
A selection: hits, their analogues and other compounds. The true share with any hit is near 4.2%.
DAX1 StAR inh: inhibitors of DAX1 repression of SF-1 activated StAR promoter. HEK293T StAR-luciferase reporter, SF-1/DAX-1 repression relief. inhibition, % at 6.8 µM. actives 1.1% (n = 370,000);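 active = inhibition above the mean over all tested compounds plus 3 SD, cut at about 3.6% in these data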;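 note: higher inhibition means more luminescence from relief of DAX-1 repression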
hgDAF12 agonist: activates the H. glycines DAF-12 receptor ligand-binding domain; HEK293 GAL4-hgDAF12 UAS-luciferase reporter, agonist luminescence; normalized to butyrate control; actives 1.8% (n = 370,000); activation, % at 6.8 µM; AID 687014;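 active = activation above a cutoff set at the mean of all screened compounds plus 3 SD, cut at about 10% in these data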
hcDAF12 agonist: activators of H. contortus DAF-12 nuclear receptor | HEK293 hcDAF-12 lit1-tk-luc reporter, luminescence; 0% DMSO, 100% Δ7-dafachronic acid | activation, % at 6.8 µM | actives 1.4% (n = 370,000) | AID 652067;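 active = activation above the mean of all tested compounds plus 3 SD, cut at about 5.5% in these data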
ssDAF-12 act: S. stercoralis DAF-12 activation, primary screen. HEK293 ssDAF-12/GRIP1 lit1-tk-luc reporter, luminescence; % of 3 µM dafachronic acid response. activation, % at 6.8 µM. actives 1% (n = 370,000);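 active = activation above the mean over all tested compounds plus 3 SD, cut at about 0.9% in these data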
SMARCA2 activ: increases SMARCA2 function in MMTV reporter cells. AID 652017. MG213 cells, MMTV-luciferase reporter, dexamethasone, overnight. activation, % at 9.1 µM. actives 1% (n = 370,000); in the data active = activation above about 7.8%
hgDAF12 ag: hgDAF-12 agonism, confirmation assay | actives 80% (n = 3,300) | AID 743050 | activation, % at 6.8 µM | HEK293 GAL4-hgDAF12 luciferase reporter, agonist mode; percent of butyrate response | shares compounds with hgDAF12 agonist;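 active = mean activation over triplicate wells above the hit cutoff derived from the earlier primary screen, cut at about 11% in these data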
LXRb DAF12 ctr: LXR-beta agonism as DAF-12 counter-screen. shares compounds with hgDAF12 agonist. HEK293 Gal4-LXR luciferase reporter, 24 h. activation, % at 6.8 µM. 3,300 tested, under 10 active. AID 743051;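 active = mean activation of the triplicate above a set limit carried over from the primary screen, none filed active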
Target sequence (P55055 whole entry, looked up, the tested form may be a part): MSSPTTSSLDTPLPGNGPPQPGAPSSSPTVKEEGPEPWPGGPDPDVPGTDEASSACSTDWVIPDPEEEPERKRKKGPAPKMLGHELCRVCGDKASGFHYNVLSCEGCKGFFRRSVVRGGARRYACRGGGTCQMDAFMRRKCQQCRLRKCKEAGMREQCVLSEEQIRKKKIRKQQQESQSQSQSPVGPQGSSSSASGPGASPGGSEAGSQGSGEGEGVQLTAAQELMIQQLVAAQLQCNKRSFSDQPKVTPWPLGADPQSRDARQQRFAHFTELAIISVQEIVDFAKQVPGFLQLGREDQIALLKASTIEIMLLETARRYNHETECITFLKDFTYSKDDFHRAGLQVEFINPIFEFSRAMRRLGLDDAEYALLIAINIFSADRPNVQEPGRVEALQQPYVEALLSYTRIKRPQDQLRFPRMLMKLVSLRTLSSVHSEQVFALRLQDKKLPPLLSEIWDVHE
Of the large screens only hits and unclear results are named; the others gave an inactive call (follow-up assays come after a bar, where shown).

COc1ccccc1C(C(C(=O)c1ccccc1)N1CCOCC1)N1CCOCC1 (stereo unspecified)	hgDAF12 agonist 14 | hgDAF12 ag inactive | LXRb DAF12 ctr inactive
O=C(Cn1c(=O)c2sccc2n(Cc2cccc([N+](=O)[O-])c2)c1=O)NCCc1ccccc1	none
C/C(CC(=O)Nc1ccc(C)c(Cl)c1)=N\NC(=O)c1ccccn1	hgDAF12 agonist 14 | hgDAF12 ag inactive | LXRb DAF12 ctr inactive
Cc1cccc(-c2nnc(-c3ccccc3)o2)c1	hgDAF12 agonist 13 | hgDAF12 ag 16 | LXRb DAF12 ctr inactive
O=C(COc1ccc(Br)cc1Cl)NC(=S)N1CCc2ccccc21	hgDAF12 agonist 13.3, hcDAF12 agonist 6.2, ssDAF-12 act 1.0 | hgDAF12 ag inactive | LXRb DAF12 ctr inactive
N#Cc1ccccc1OCc1nnc(-c2ccccc2Br)o1	hgDAF12 agonist 15.1 | hgDAF12 ag 11.3 | LXRb DAF12 ctr inactive
O=C(NC1CCCCC1)C(c1ccccc1F)n1c(=O)c(-c2cc3ccccc3[nH]2)nc2ccccc21 (stereo unspecified)	none
O=C(NNC(=O)C1CC=CCC1C(=O)O)c1cccs1 (stereo unspecified)	hgDAF12 agonist 17 | hgDAF12 ag inactive | LXRb DAF12 ctr inactive
Nc1ccc2nc(SCc3cccc(F)c3)sc2c1	hgDAF12 agonist 15.6 | hgDAF12 ag 11.5 | LXRb DAF12 ctr inactive
C[C@H]1[C@H](N(Cc2ccccc2)Cc2ccccc2)CC[C@@]23CCCN2C(=O)CCC[C@@H]13	none (no result: DAX1 StAR inh, SMARCA2 activ)
O=C(Nc1nccs1)c1cn2ccccc2n1	hgDAF12 agonist 15.1, hcDAF12 agonist 5.8 | hgDAF12 ag 13.9 | LXRb DAF12 ctr inactive
COC(=O)C1=C(C)N(C)C(=NCc2ccc(OC)cc2)NC1c1ccc(Cl)cc1 (stereo unspecified)	none
CCN(CC)S(=O)(=O)c1ccc2nc(NC(=O)c3ccco3)sc2c1	none
COCCN1CCCc2nc(-c3ccc(F)cc3)ccc21	none
CCC(C)NC(=O)c1ccc2c(Cl)c3c(nc2c1)CCC3 (stereo unspecified)	hgDAF12 agonist 18 | hgDAF12 ag inactive | LXRb DAF12 ctr inactive
Cc1ccc(NC(=O)C2CC(=O)N(Cc3ccccc3)C2)nc1 (stereo unspecified)	none
CNc1nc(-c2ccc3c(c2)CCN3C(=O)c2ccccc2C)cs1	hgDAF12 agonist 21 | hgDAF12 ag 15 | LXRb DAF12 ctr inactive
C=CCNC(=O)c1ccc2c3n(nc2c1)-c1ccccc1CO3	none
CS(=O)(=O)N1Cc2cc(C(=O)NCC3CCCCC3)nc(-c3cccc(-c4cccnc4)c3)c2[C@H]1CCO	none
Cc1cccc(C)c1NC(=O)C(CCc1ccccc1)N1CCN(CCN(C)C)CC1 (stereo unspecified)	none
COc1ccc(-n2cc(-c3ccccc3)nc2SC)cc1	hgDAF12 agonist 15 | hgDAF12 ag 11 | LXRb DAF12 ctr inactive
CCC(=O)Nc1ccc2c(c1)ncn2-c1ccccc1	none
O=C(COC(=O)/C=C/c1cccs1)Nc1nc(-c2cccc(Br)c2)cs1	none
Fc1ccccc1-c1nc2ccccc2[nH]1	hgDAF12 agonist 15 | hgDAF12 ag 12 | LXRb DAF12 ctr inactive
O=C(NCc1ccccc1)c1cc(-c2cccc(O)c2)on1	hgDAF12 agonist 18 | hgDAF12 ag 12 | LXRb DAF12 ctr inactive
COc1cccc(-c2nc(=S)c3c(o2)CCCC3)c1	DAX1 StAR inh 3.7, hgDAF12 agonist 13.4 | hgDAF12 ag 17.3 | LXRb DAF12 ctr inactive
Cc1cccc(C)c1NC(=O)C1(C)CSCC(=O)N1CCc1ccc(O)cc1 (stereo unspecified)	none
Cc1nc2cc(NC(=O)Nc3ccc(Br)cc3)ccc2o1	hgDAF12 agonist 13.4 | hgDAF12 ag inactive | LXRb DAF12 ctr inactive
COc1ccc(-c2ccc(S(=O)(=O)n3nc(OC(=O)c4cccs4)cc3N)cc2)cc1	none
CCc1cc2c(nc1CC)CCCN2C	none
O=C(/C=C/c1cc(Br)ccc1F)Nc1cccnc1	none
COc1ccc(C=NNC(=O)NN=Cc2ccc(OC)c(OC)c2)cc1OC	hgDAF12 agonist 13 | hgDAF12 ag inactive | LXRb DAF12 ctr inactive
O=C(NC1CCCCC1)c1cc(-c2ccccc2O)on1	hgDAF12 agonist 13.4 | hgDAF12 ag 15.2 | LXRb DAF12 ctr inactive
COc1cccc(-c2cc(C(=O)Nc3cccnc3)no2)c1	hgDAF12 agonist 15 | hgDAF12 ag 21 | LXRb DAF12 ctr inactive
O=c1c(-c2ccc3c(c2)OCCO3)coc2cc(O)cc(O)c12	hgDAF12 agonist 14 | hgDAF12 ag 15 | LXRb DAF12 ctr inactive
O=C(CN1CCc2onc(-c3ccc(-n4cc(-c5ccccc5)nn4)cc3)c2C1=O)N1CCOCC1	none
CCOc1cc(/C=N/NC(=O)Nc2ccccc2)ccc1O	hgDAF12 agonist 13, hcDAF12 agonist 6.1, ssDAF-12 act 3.8 | hgDAF12 ag 11 | LXRb DAF12 ctr inactive
Cc1cc(/C=C2\SC(=S)NC2=O)c(C)n1-c1ccc(O)cc1	hgDAF12 agonist 13.5 | hgDAF12 ag inactive | LXRb DAF12 ctr inactive
S=C1NCN(CC2CC2)CN1	none
Cc1csc(NC(=O)c2ccc(Cl)cc2[N+](=O)[O-])n1	hgDAF12 agonist 14.5 | hgDAF12 ag 10.7 | LXRb DAF12 ctr inactive
O=C(Nc1ccc(F)c(Cl)c1)c1cc(C2CCCN(C(=O)C3CC3)C2)on1 (stereo unspecified)	DAX1 StAR inh 4.4, hgDAF12 agonist 15 | hgDAF12 ag inactive | LXRb DAF12 ctr inactive
COc1ccccc1-c1noc(-c2ccccc2)n1	DAX1 StAR inh 3.7, hgDAF12 agonist 14 | hgDAF12 ag 19 | LXRb DAF12 ctr inactive
COC(=O)NCN1C(=O)C2C3C=CC(C3)C2C1=O (stereo unspecified)	none
N#CCC(=O)N/N=C\c1ccc(OC/C=C/c2ccccc2)cc1	none
CCN(CC)C(=O)CC[C@H]1CC[C@]2(CCCN(S(C)(=O)=O)C2)O1	none
CCc1cc2c(nc1CC)CCCN2S(=O)(=O)c1cccs1	none
CSCc1ccc(C(=O)Nc2cccc(C)c2C)cc1	hgDAF12 agonist 14, ssDAF-12 act 1.7 | hgDAF12 ag 11 | LXRb DAF12 ctr inactive
CCOC(=O)[C@]12CCCC=C1N(Cc1ccc(OC)cc1)C(=O)[C@@H]2CC(=O)NCc1ccccc1	none
CCOC(=O)[C@]12CCC=C1N(Cc1cccc3ccccc13)C(=O)[C@H](CC(=O)NCCc1ccccc1OC)C2	none
O=C(OCc1ccccc1)N1CCC2CC1c1ccc(N3CCNCC3)cc12 (stereo unspecified)	hgDAF12 agonist 14 | hgDAF12 ag inactive | LXRb DAF12 ctr inactive
Cc1ccc(Nc2nnc(SCC(=O)Nc3cccnc3Cl)s2)cc1C	hgDAF12 agonist 14 | hgDAF12 ag inactive | LXRb DAF12 ctr inactive
O=C1NC[C@H](Cc2ccccc2)N(CC2CCN(CC3CCCC3)CC2)C1=O	none
COc1ccc(-n2c(SCC(=O)Nc3cccc4ccccc34)nnc2-c2ccco2)cc1	none
CCCS(=O)(=O)NC(=O)C1(C)CCN(C(=O)c2ccco2)C1 (stereo unspecified)	none
